This passage reports outcome and AC50 results from PubChem BioAssay (EPA / NIEHS).

Test [1] is described as follows: BSK_3C_VCAM1: BioMAP Diversity Plus: 3C Assay for Vascular cell adhesion molecule 1 (VCAM1) Biomarker Activity (AID 2282999). The settings on record: BioMAP 3C HUVEC, VCAM1 ELISA, cytokine-stimulated; actives raise or lower the signal. The method, boiled down: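 Human umbilical vein endothelial cells (3C system), biomarker read by ELISA 24 h after dosing; bidirectional fit against DMSO baseline. Cytotoxicity tracked by SRB total-protein staining in parallel cultures at biomarker time.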

A short description of test [2]: BSK_4H_Eotaxin3: BioMAP Diversity Plus: 4H Assay for Eotaxin 3 Biomarker Activity (AID 2283000).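 On outcome: CCL26 protein level quantified by ELISA in parallel with SRB cytotoxicity check.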 The settings on record: primary human endothelial cells (HUVEC); actives raise or lower the signal. The method, boiled down:
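Endothelial primary cells (human umbilical vein) exposed to compound for 24 h. ELISA detection of Eotaxin-3.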

Test [3] deals with human Peroxisome Proliferator-activated Receptor alpha (PPARa), PPARA (gene 5465) (UniProt Q07869). Put plainly: ATG_PPARa_TRANS: Attagene TRANS-FACTORIAL HepG2 Assay for human Peroxisome Proliferator-activated Receptor alpha (PPARa) (AID 2283001; active means hit-call score of the fitted dose curve at least 0.9, where 1 is the maximum;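 on AC50: potency for gain of reporter signal over DMSO so agonist or activator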). The method, boiled down:
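Measures transcriptional activity of an exogenous chimeric PPARa-Gal4 protein in transiently transfected HepG2 cells after 24 h dosing. Reporter mRNA quantified via RT-PCR and capillary electrophoresis; DMSO served as negative control.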

Read-out in test [4]: Intercellular Adhesion Molecule 1 (ICAM1), ICAM1 (gene 3383)
Put plainly: BSK_3C_ICAM1: BioMAP Diversity Plus: 3C Assay for Intercellular Adhesion Molecule 1 (ICAM1) Biomarker Activity (AID 2283003). Particulars: primary human endothelial cells (HUVEC); actives raise or lower the signal. The method, boiled down: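 Human vascular endothelial primary cells, 3C conditions, 24 h treatment. ICAM-1 by ELISA.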

In test [5] the target is human Retinoic Acid Receptor beta (RARb), RARB (gene 5915) (UniProt P10826). Put plainly: ATG_RARb_TRANS: Attagene TRANS-FACTORIAL HepG2 Assay for human Retinoic Acid Receptor beta (AID 2283004; active means hit-call score of the fitted dose curve at least 0.9, where 1 is the maximum). The method, boiled down: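 HepG2, transient MRTU transfection, NR–Gal4 chimera, 24 h treatment; RT-PCR plus CE fluorescence detection of reporter mRNA; gain of signal vs DMSO.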

Test [6] concerns the target Retinoic acid receptor alpha (Homo sapiens) (UniProt P10276). The experiment in a line: ATG_RARa_TRANS: Attagene TRANS-FACTORIAL HepG2 Assay for human Retinoic Acid Receptor alpha (RARa) (AID 2283005; active means hit-call score of the fitted dose curve at least 0.9, where 1 is the maximum). The method, boiled down: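 HepG2 transiently transfected with multiplex GAL4-UAS reporter units including a human RARa–GAL4 chimera; 24 h compound exposure. Reporter mRNA quantified by RT-PCR, 6-FAM labeling and capillary electrophoresis; gain of signal versus DMSO.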

Test [7] in a line: BSK_3C_Proliferation: Cell Proliferation Assessment in the BioMAP Diversity Plus: 3C Assay (AID 2283006).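 On AC50: potency may reflect either rise or fall in cell number versus DMSO.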 The settings on record: primary human endothelial cells (HUVEC). The method, boiled down: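 Proliferation of human vascular endothelial primary cells after 48 h dosing, quantified as SRB-stained protein at 560 nm relative to DMSO.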
The target in test [8] is Peroxisome proliferator-activated receptor gamma (Homo sapiens) (UniProt P37231). Put plainly: ATG_PPARg_TRANS: Attagene TRANS-FACTORIAL HepG2 Assay for human Peroxisome Proliferator-activated Receptor-gamma (PPARg) (AID 2283007; active means hit-call score of the fitted dose curve at least 0.9, where 1 is the maximum). The method, boiled down: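 A TRANS-format multiplexed reporter assay measures activity of an exogenous chimeric NR-Gal4 protein in HepG2 cells. After 24 h of chemical exposure, reporter transcripts are amplified, fluorescently labelled and sized by capillary electrophoresis, with gain of signal scored against DMSO.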

For test [9], the target named is Nuclear receptor subfamily 1 group I member 2 (Homo sapiens) (UniProt O75469). Put plainly: ATG_PXR_TRANS: Attagene TRANS-FACTORIAL HepG2 Assay for human Pregnane X Receptor (PXR) (AID 2283008; active means hit-call score of the fitted dose curve at least 0.9, where 1 is the maximum). The method, boiled down:
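Read-out is fluorescence of labelled reporter cDNA fragments separated by capillary electrophoresis after RT-PCR and HpaI digestion. Source: HepG2 cells carrying PXR-GAL4/UAS reporter constructs, treated 24 h; activity fitted upward relative to DMSO.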

The target in test [10] is human Retinoic Acid Receptor gamma (RARg), RARG (gene 5916) (UniProt P13631). The experiment in a line: ATG_RARg_TRANS: Attagene TRANS-FACTORIAL HepG2 Assay for human Retinoic Acid Receptor gamma (RARg) (AID 2283009; active means hit-call score of the fitted dose curve at least 0.9, where 1 is the maximum). The method, boiled down: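 HepG2, RARg-GAL4 TRANS system, 24 h exposure; reporter mRNA by RT-PCR + CE fluorescence; increase over DMSO.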
Test [11] concerns the target human RAR-related Orphan Receptor gamma (RORg), RORC (gene 6097) (UniProt P51449). Put plainly: ATG_RORg_TRANS: Attagene TRANS-FACTORIAL HepG2 Assay for human RAR-related Orphan Receptor gamma (RORg) (AID 2283011; active means hit-call score of the fitted dose curve at least 0.9, where 1 is the maximum). The method, boiled down: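 Activity is scored as increase in GAL4-UAS reporter mRNA over DMSO, detected by fluorescent RT-PCR and capillary electrophoresis in HepG2 cells transiently expressing a RORg-Gal4 chimera, 24 h after dosing.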

Test [12] addresses human Retinoid X Receptor beta (RXRb), RXRB (gene 6257) (UniProt P28702). Put plainly: ATG_RXRb_TRANS: Attagene TRANS-FACTORIAL HepG2 Assay for human Retinoid X Receptor beta (RXRb) (AID 2283013; active means hit-call score of the fitted dose curve at least 0.9, where 1 is the maximum). The method, boiled down: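 Multiplexed TRANS reporter assay in HepG2; 24 h dosing; reporter mRNA by RT-PCR/CE fluorescence; gain-of-signal relative to DMSO.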
Read-out in test [13]: E-selectin (Homo sapiens) (UniProt P16581)
The experiment in a line: BSK_3C_Eselectin: BioMAP Diversity Plus: 3C Assay for Eselectin Biomarker Activity (AID 2283015).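 On outcome: cell surface E-selectin protein quantified by ELISA 24 h after dosing.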 The settings on record: primary human endothelial cells (HUVEC); actives raise or lower the signal. The method, boiled down:
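Human vascular endothelium from umbilical vein is exposed to test chemicals for 24 h. E-selectin levels are read by ELISA and compared with DMSO controls.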

Read-out in test [14]: Interleukin-1 alpha (IL1a), IL1A (gene 3552)
The experiment in a line: BSK_BE3C_IL1a: BioMAP Diversity Plus: BE3C Assay for Interleukin-1 alpha (IL1a) Biomarker Activity (AID 2283016). Particulars: primary human bronchial epithelial cells; actives raise or lower the signal. The method, boiled down:
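Cultures of primary human bronchial epithelial cells receive test chemical. After 24 h, IL-1a is quantified by ELISA, while parallel wells are fixed in TCA and SRB-stained for total protein. Changes in either direction are fitted relative to DMSO.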

Read-out in test [15]: Monocyte Chemoattractant Protein-1 (MCP1), CCL2 (gene 6347)
The experiment in a line: BSK_3C_MCP1: BioMAP Diversity Plus: 3C Assay for Monocyte Chemoattractant Protein-1 (MCP1) Biomarker Activity (AID 2283017). Particulars: primary human endothelial cells (HUVEC); actives raise or lower the signal. The method, boiled down:
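Endothelial cells from human umbilical vein are dosed with chemical, cultured 24 h, then assayed for MCP-1 by ELISA; both increases and decreases are modelled against DMSO controls.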

Read-out in test [16]: Monocyte Chemoattractant Protein-1 (MCP1), CCL2 (gene 6347)
Put plainly: BSK_4H_MCP1: BioMAP Diversity Plus: 4H Assay for Monocyte Chemoattractant Protein-1 (MCP1) Biomarker Activity (AID 2283018). Particulars: primary human endothelial cells (HUVEC); actives raise or lower the signal. The method, boiled down:
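Readout: MCP-1 ELISA on compound-treated HUVEC, sampled 24 h post-dosing. Baseline and negative control DMSO; bidirectional fit. Overt toxicity checked alongside by sulforhodamine B protein staining at time of biomarker measurement.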

Test [17] deals with human Thyroid Receptor alpha (THRa1), THRA (gene 7067) (UniProt P10827). The experiment in a line: ATG_THRa1_TRANS: Attagene TRANS-FACTORIAL HepG2 Assay for human Thyroid Receptor alpha (THRa1) (AID 2283014; active means hit-call score of the fitted dose curve at least 0.9, where 1 is the maximum). The method, boiled down: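 First, HepG2 cells receive multiple GAL4-UAS reporter units and the chimeric receptor. They are then dosed for 24 h, after which RNA is reverse-transcribed, amplified, labelled, HpaI-cut and sized by capillary electrophoresis; gain relative to DMSO is scored.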

Test [18] deals with human RAR-related Orphan Receptor beta (RORb), RORB (gene 6096) (UniProt Q92753). The experiment in a line: ATG_RORb_TRANS: Attagene TRANS-FACTORIAL HepG2 Assay for human RAR-related Orphan Receptor beta (RORb) (AID 2283010; active means hit-call score of the fitted dose curve at least 0.9, where 1 is the maximum). The method, boiled down:
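In this TRANS-format test, human HepG2 cells express chimeric NR-Gal4 fusion proteins driving GAL4-UAS reporters. After 24 h dosing, reporter transcripts are measured by fluorescent RT-PCR/capillary electrophoresis, with DMSO as negative control.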

The target in test [19] is Retinoic acid receptor RXR-alpha (Homo sapiens) (UniProt P19793). Put plainly: ATG_RXRa_TRANS: Attagene TRANS-FACTORIAL HepG2 Assay for human Retinoid X Receptor alpha (RXRa) (AID 2283012; active means hit-call score of the fitted dose curve at least 0.9, where 1 is the maximum). The method, boiled down:
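Cells (HepG2) carried transiently transfected GAL4-responsive reporter units. Following a 24 h chemical incubation, reporter mRNA induction was read via RT-PCR fragment analysis; DMSO served as negative control and baseline.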

Values joined by “and” are separate entries in the source; they are usually repeats but may differ in a detail not shown here. Equal values may be shown once. Results filed as inconclusive are left out. Some structures have more than one record in an assay (separate samples or runs), and their calls can disagree. Active and inactive are the calls of the source. How the source made its calls, unless noted: active means hit-call score of the fitted dose curve at least 0.9, where 1 is the maximum; inactive means score below 0.9.

Chain of human Retinoic Acid Receptor beta (RARb), RARB (gene 5915) (P10826 whole entry, looked up, the tested form may be a part): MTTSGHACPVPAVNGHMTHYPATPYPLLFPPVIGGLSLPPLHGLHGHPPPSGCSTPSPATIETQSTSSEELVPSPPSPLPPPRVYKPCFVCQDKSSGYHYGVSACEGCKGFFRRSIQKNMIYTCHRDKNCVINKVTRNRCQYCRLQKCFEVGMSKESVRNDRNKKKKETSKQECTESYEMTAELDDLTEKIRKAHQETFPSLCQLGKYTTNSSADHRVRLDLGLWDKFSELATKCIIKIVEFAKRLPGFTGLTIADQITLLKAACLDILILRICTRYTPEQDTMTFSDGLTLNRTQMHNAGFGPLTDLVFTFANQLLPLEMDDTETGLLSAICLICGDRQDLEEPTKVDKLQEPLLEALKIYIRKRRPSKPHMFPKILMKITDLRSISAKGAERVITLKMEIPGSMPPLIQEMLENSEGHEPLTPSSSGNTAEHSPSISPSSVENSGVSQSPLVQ
Chain of human Retinoid X Receptor beta (RXRb), RXRB (gene 6257) (P28702 whole entry, looked up): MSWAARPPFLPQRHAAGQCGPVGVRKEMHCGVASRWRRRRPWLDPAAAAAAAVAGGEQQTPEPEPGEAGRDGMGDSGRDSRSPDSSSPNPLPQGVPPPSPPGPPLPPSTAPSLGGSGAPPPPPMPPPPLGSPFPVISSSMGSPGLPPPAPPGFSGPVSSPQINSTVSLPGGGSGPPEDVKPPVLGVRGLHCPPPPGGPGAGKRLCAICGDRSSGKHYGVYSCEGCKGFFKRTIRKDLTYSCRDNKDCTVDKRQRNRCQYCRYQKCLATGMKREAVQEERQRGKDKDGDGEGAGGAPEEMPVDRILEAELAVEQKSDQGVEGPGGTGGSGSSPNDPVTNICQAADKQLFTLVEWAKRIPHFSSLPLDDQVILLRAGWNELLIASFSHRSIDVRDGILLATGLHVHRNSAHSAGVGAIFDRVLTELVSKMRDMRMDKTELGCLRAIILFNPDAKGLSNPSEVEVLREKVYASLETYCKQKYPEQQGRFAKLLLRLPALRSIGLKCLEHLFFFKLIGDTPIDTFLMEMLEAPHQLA
Chain of Peroxisome proliferator-activated receptor gamma (Homo sapiens) (P37231 whole entry, looked up, the tested form may be a part): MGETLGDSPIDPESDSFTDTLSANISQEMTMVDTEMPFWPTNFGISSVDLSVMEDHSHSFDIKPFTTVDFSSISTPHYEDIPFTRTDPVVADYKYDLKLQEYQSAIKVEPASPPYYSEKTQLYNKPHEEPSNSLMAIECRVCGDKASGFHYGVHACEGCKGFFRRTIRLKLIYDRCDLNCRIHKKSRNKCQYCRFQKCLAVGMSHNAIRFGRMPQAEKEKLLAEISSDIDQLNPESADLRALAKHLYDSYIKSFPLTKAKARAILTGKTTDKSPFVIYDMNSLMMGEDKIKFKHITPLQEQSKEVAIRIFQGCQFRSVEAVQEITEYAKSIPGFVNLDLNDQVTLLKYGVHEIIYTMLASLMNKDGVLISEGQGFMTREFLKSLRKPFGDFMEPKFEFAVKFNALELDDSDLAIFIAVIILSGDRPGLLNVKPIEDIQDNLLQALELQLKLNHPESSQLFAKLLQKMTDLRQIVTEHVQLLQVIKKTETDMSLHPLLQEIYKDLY
Chain of human Retinoic Acid Receptor gamma (RARg), RARG (gene 5916) (P13631 whole entry, looked up, the tested form may be a part): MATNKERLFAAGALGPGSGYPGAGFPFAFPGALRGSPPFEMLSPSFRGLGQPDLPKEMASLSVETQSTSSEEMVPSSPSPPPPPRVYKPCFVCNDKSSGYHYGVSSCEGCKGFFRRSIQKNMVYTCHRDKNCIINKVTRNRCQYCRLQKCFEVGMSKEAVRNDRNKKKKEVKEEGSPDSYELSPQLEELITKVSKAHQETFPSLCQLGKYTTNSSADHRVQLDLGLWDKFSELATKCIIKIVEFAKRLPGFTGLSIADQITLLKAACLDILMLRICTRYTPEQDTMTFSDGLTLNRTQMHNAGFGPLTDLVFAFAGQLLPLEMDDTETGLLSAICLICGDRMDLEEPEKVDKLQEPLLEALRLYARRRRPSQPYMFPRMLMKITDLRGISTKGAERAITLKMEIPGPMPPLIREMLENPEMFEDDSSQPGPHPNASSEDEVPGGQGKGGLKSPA
Chain of Nuclear receptor subfamily 1 group I member 2 (Homo sapiens) (O75469 whole entry, looked up, the tested form may be a part): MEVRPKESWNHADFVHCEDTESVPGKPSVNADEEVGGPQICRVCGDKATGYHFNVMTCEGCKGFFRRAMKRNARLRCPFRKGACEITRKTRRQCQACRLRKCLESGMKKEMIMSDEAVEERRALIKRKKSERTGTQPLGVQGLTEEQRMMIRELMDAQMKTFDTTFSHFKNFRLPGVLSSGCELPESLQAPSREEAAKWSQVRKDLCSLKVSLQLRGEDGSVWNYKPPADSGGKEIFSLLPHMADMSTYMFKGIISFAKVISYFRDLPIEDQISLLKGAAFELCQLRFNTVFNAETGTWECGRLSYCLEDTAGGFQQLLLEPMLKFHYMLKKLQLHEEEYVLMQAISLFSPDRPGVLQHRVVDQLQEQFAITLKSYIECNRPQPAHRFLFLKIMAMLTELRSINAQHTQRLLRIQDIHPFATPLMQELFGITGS
Chain of human RAR-related Orphan Receptor gamma (RORg), RORC (gene 6097) (P51449 whole entry, looked up, the tested form may be a part): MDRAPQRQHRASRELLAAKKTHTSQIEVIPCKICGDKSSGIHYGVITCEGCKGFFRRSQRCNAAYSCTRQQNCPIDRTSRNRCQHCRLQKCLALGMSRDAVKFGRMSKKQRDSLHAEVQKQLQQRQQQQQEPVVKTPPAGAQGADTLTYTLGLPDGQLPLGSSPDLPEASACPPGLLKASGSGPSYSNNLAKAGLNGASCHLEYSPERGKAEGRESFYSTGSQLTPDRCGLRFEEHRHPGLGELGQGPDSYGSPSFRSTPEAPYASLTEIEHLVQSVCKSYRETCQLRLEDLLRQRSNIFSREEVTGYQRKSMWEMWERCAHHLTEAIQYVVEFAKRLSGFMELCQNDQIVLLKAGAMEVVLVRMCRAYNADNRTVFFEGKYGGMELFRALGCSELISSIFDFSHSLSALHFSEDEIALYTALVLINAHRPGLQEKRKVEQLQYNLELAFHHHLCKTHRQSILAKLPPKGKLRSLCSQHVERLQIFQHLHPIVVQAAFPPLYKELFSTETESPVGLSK
Chain of Retinoic acid receptor alpha (Homo sapiens) (P10276 whole entry, looked up, the tested form may be a part): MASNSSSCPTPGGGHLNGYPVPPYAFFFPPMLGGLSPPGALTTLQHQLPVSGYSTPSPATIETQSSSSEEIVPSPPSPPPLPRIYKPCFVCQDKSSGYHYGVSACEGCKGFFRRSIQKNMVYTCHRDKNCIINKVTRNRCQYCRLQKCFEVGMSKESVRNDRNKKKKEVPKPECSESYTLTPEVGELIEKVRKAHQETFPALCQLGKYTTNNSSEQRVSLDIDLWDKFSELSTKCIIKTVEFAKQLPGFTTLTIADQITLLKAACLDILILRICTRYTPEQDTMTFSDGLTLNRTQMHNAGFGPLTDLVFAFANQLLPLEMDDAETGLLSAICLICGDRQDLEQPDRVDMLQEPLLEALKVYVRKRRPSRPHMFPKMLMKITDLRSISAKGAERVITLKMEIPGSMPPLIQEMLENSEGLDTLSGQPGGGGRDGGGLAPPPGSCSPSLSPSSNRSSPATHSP
Chain of human Peroxisome Proliferator-activated Receptor alpha (PPARa), PPARA (gene 5465) (Q07869 whole entry, looked up, the tested form may be a part): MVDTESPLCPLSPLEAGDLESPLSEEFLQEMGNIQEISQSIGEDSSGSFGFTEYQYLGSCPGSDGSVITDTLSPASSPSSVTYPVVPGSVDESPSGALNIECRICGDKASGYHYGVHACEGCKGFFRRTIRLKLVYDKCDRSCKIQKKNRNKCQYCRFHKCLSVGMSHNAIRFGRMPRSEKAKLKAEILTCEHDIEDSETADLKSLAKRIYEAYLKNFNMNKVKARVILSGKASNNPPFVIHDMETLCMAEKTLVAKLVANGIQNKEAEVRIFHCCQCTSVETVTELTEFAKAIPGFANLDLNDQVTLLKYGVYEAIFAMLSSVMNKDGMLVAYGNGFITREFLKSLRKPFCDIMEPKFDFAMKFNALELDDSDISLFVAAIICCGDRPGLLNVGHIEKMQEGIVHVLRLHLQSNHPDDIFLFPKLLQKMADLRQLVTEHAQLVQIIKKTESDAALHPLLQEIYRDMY
Chain of E-selectin (Homo sapiens) (P16581 whole entry, looked up): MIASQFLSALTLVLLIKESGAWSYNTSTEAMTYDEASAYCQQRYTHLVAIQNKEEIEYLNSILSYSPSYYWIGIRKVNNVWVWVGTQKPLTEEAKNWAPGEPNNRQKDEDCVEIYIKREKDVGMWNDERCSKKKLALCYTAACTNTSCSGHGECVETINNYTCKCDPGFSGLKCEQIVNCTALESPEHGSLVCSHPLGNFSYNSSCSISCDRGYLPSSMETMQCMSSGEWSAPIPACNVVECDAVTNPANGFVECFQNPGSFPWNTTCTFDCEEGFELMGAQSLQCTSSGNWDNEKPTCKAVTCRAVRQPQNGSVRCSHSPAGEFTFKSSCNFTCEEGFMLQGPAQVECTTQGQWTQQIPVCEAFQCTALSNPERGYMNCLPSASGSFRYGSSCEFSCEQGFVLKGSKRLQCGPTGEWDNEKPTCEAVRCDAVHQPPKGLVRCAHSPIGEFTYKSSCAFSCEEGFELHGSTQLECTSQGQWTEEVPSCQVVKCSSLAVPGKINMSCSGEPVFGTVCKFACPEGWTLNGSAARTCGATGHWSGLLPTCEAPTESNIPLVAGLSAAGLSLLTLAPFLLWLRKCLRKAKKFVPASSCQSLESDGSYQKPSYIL
Chain of human Thyroid Receptor alpha (THRa1), THRA (gene 7067) (P10827 whole entry, looked up, the tested form may be a part): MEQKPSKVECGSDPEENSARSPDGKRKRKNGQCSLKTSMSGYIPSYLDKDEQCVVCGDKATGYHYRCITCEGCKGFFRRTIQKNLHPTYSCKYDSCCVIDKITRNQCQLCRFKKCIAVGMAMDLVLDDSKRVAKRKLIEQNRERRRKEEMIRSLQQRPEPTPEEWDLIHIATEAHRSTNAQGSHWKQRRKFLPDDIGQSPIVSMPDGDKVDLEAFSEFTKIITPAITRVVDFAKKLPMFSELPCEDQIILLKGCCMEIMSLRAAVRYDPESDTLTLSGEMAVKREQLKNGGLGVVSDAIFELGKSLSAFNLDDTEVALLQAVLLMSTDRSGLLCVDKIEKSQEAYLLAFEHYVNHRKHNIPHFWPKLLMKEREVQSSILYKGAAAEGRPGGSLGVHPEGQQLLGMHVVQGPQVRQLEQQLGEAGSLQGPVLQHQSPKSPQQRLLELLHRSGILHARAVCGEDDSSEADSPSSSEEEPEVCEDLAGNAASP

For the compound `CC(C)(C)c1ccc(CSc2cnn(C(C)(C)C)c(=O)c2Cl)cc1`, the outcome in test [1], in test [3], in test [4], in test [5], in test [6] and in [9] was inactive. The call in [10], in [11], in [12] and in [14] was inactive. The AC50 in test [2] is 0.782 µM (active); in [7], 9.12 µM (active); in [8], 10.5 µM (active); in test [13], 3.97 µM (active); in test [15], 10.4 µM (active); in [16], 0.221 µM (active).
`CCc1nn(C)c(C(=O)NCc2ccc(C(C)(C)C)cc2)c1Cl`: the AC50 in test [1] was 31.8 µM (active); in test [2] it was 27.1 µM (active); in test [7], 15.6 µM (active); in test [17], 0.157 µM (active); in [13], 20 µM (active); in test [14], 20 µM (active). For the same compound, the AC50 in test [15] is 28.4 µM (active); in [16], 20 µM (active). In addition, the call in [3], in test [4], in [5], in test [6], in [8] and in [9] was inactive. Further, the compound was classed as inactive in test [10] and in test [11].
Turning to `CCCCNC(=O)n1c(NC(=O)OC)nc2ccccc21`, the outcome in test [1], in test [2], in test [3], in test [4], in [6] and in test [8] was inactive. The compound was called inactive in [9], in test [10], in test [12], in [13], in [14] and in test [16]. In addition, the AC50 is 11.2 µM (active) in test [7] and 10 µM (active) in test [15].
As to `CCOC(=O)CC(SP(=S)(OC)OC)C(=O)OCC` (centres undefined), the outcome in test [1], in test [2], in test [3], in test [4], in test [7] and in test [9] was inactive. In addition, the outcome in test [11], in [12], in test [13], in [14], in test [15] and in test [16] was inactive. The AC50 in test [8] was 14.2 µM (active) and 25.1 µM (active); in test [9], 1.53 µM (active); in test [12], 63.4 µM (active).
`COC(=O)c1ccccc1C(=O)OC`: the outcome in [1], in test [2], in [3], in [4], in [5] and in test [6] was inactive. In addition, the outcome in test [7], in [8], in [9], in test [18], in test [13] and in [14] was inactive. In addition, the result in [15] and in test [16] was inactive.
Take `CC(Oc1ccc(Cl)cc1Cl)C(=O)O` (centres undefined): the outcome in test [1], in [2], in test [3], in [4], in test [5] and in test [6] was inactive. Moreover, the result in test [7], in [9], in test [10], in [12], in [13] and in test [14] was inactive. Moreover, the result in test [15] and in test [16] was inactive. In addition, in test [8], the AC50 is 39.1 µM (active).
Turning to `N#Cc1cc(Br)c(O)c(Br)c1`, the outcome in test [1], in test [2], in [4], in test [9], in [19] and in test [12] was inactive. Moreover, the compound was classed as inactive in [17], in test [13], in [14] and in test [15]. The AC50 in test [3] is 15.9 µM (active); in [7] it was 15.8 µM (active); in test [8], 29.9 µM (active); in [16] it was 14.3 µM (active).
